# Results from the supplement of paper PMC4840960.
# Structures can show the parent of a compound that is named as a salt. ± gives the standard deviation of the averaged measurements.
# Experiments:
# [1] = system: E18 rat cortical neuron-glia co-culture; assay: fiber score / MBP score (myelination specific beyond OL differentiation) (ratio); higher = more myelination-specific MBP alignment; settings: treatment time: 8 days (DIV5-DIV13)
# Outline: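 The measure is the ratio of fiber score to MBP score, where fiber score is continuous MBP fiber length per Olig2+ nucleus and MBP score is thresholded MBP area × intensity per Olig2+ nucleus. Primary E18 rat cortical co-cultures received library compounds at 1 or 5 µM in myelination medium from DIV5 to DIV13, then were fixed in 4 % paraformaldehyde and stained for MBP, Olig2 and DAPI before analysis of four 10X fields per well in duplicate wells.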
# [2] = system: E18 rat cortical neuron-glia co-culture; assay: myelination (MBP fiber length per Olig2+ nucleus), % of 1 µM DAPT response (DMSO = 0) (% of DAPT); higher = more myelination, active = 50 or more; settings: treatment time: 8 days (DIV5-DIV13)
# Outline: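 The myelination value was the continuous straight MBP fiber length per Olig2+ nucleus, scaled between 0.1 % DMSO (0) and a 1 µM positive control (100). It was measured in primary E18 rat cortical co-cultures treated with library compounds at 1 or 5 µM in myelination medium from DIV5 through DIV13. Cells were fixed in 4 % paraformaldehyde and stained for MBP, Olig2 and DAPI, and four 10X fields per well were imaged in duplicate wells.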
SMILES,fiber score / MBP score ([1]; 1 µM),fiber score / MBP score ([1]; 5 µM),myelination ([2]; 1 µM),myelination ([2]; 5 µM)
O=C1NC(C(=O)O)CS1 (centres undefined) [2-oxothiazolidine-4-carboxylic acid],0.704,0.758,-34.3 (inactive),-59.9 (inactive)
CC(C)[C@H]1CC[C@H](C(=O)N[C@H](Cc2ccccc2)C(=O)O)CC1 [Nateglinide],0.796,0.739,-12.6 (inactive),-10.9 (inactive)
Cc1ccc(NC(=O)c2ccc(CN3CCN(C)CC3)cc2)cc1Nc1nccc(-c2cccnc2)n1 [Imatinib mesylate],0.424,0.773,-5.16 (inactive),37.1 (inactive)
CC1(C)S[C@@H]2[C@H](NC(=O)Cc3ccccc3)C(=O)N2[C@H]1C(=O)O [Penicillin G],0.898,1.19,12.3 (inactive),4.95 (inactive)
OCCN(CCO)c1nc(N2CCCCC2)c2nc(N(CCO)CCO)nc(N3CCCCC3)c2n1 [Dipyridamole],1.01,0.523,3.14 (inactive),-17.3 (inactive)
CC[C@H](C)C(=O)O[C@H]1C[C@@H](C)C=C2C=C[C@H](C)[C@H](CC[C@@H]3C[C@@H](O)CC(=O)O3)[C@H]21 [Lovastatin],2.07,6.02,-6.08 (inactive),1.23 (inactive)
Cc1ncc([N+](=O)[O-])n1CCO [Metronidazole],0.862,0.794,-7.63 (inactive),-10.1 (inactive)
COc1cc2c(cc1OC)C(=O)C(CC1CCN(Cc3ccccc3)CC1)C2 (centres undefined) [Donepezil],0.462,0.277,-20.8 (inactive),-26.1 (inactive)
COCCOC(=O)C1=C(C)NC(C)=C(C(=O)OC(C)C)C1c1cccc([N+](=O)[O-])c1 (centres undefined) [Nimodipine],0.486,0.338,-18.6 (inactive),-24.9 (inactive)
NS(=O)(=O)c1cc(C(=O)O)c(NCc2ccco2)cc1Cl [Furosemide],0.894,0.97,-9.91 (inactive),-6.31 (inactive)
COc1ccnc(C[S+]([O-])c2nc3cc(OC(F)F)ccc3[nH]2)c1OC (centres undefined) [Pantoprazole],0.86,0.933,-9.58 (inactive),1.97 (inactive)
CN1CCN2c3ncccc3Cc3ccccc3C2C1 (centres undefined) [Mirtazapine],0.861,1.07,-13.9 (inactive),-4.21 (inactive)
CCC[C@@H]1C[C@@H](C(=O)N[C@@H]([C@H]2O[C@H](SC)[C@H](O)[C@@H](O)[C@H]2O)[C@@H](C)O)N(C)C1 [Lincomycin],0.754,0.914,-22.9 (inactive),7.24 (inactive)
CN1CCC(=C2c3ccccc3CCc3sccc32)CC1 [Pizotyline],0.579,0.636,-41 (inactive),-22 (inactive)
CNCCCN1c2ccccc2CCc2ccccc21 [Desipramine],0.74,0.549,-14.9 (inactive),-13.3 (inactive)
CC(=O)/N=c1/sc(S(N)(=O)=O)nn1C [Methazolamide],0.875,0.672,-8.24 (inactive),-24.1 (inactive)
C/C(=C\C(=O)OCCCCCCCCC(=O)O)C[C@@H]1OC[C@H](C[C@@H]2O[C@H]2[C@@H](C)[C@H](C)O)[C@@H](O)[C@H]1O [Mupirocin],0.423,0.41,-12.7 (inactive),-11.7 (inactive)
CC(=O)O[C@]1(C(C)=O)CC[C@H]2[C@@H]3C[C@H](C)C4=CC(=O)CC[C@]4(C)[C@H]3CC[C@@]21C [Medroxyprogesterone acetate],1.1,0.549,0.776 (inactive),-11.3 (inactive)
Cc1ccc(S(=O)(=O)NC(=O)NN2CCCCCC2)cc1 [Tolazamide],0.701,0.729,-15.6 (inactive),-16.8 (inactive)
Nc1ncnc2c1ncn2[C@@H]1O[C@H](CO)[C@@H](O)[C@H]1O [Adenosine],1.08,0.875,-4.96 (inactive),-4.36 (inactive)
OC(CCN1CCCCC1)(c1ccccc1)C1CCCCC1 (centres undefined) [Trihexyphenidyl],0.616,0.486,-12.2 (inactive),-15.2 (inactive)
Cc1nnc(SCC2=C(C(=O)O)N3C(=O)[C@@H](NC(=O)Cn4cnnn4)[C@H]3SC2)s1 [Cefazolin],0.798,1.19,-6.67 (inactive),6.84 (inactive)
C[C@]12C=CC(=O)C=C1CC[C@@H]1[C@@H]2C(=O)C[C@@]2(C)[C@H]1CC[C@]2(O)C(=O)CO [Prednisone],0.839,0.736,-13.2 (inactive),-10.1 (inactive)
Cc1ccsc1C(=CCCN1CCC[C@@H](C(=O)O)C1)c1sccc1C [Tiagabine],0.656,0.716,-23.8 (inactive),-16.6 (inactive)
C[n+]1ccccc1C=NO [Pralidoxime],0.884,1.12,-7.49 (inactive),1.41 (inactive)
CO[C@H]1/C=C/O[C@@]2(C)Oc3c(C)c(O)c4c(c3C2=O)C2=NC3(CCN(CC(C)C)CC3)NC2=C(NC(=O)/C(C)=C\C=C\[C@H](C)[C@H](O)[C@@H](C)[C@@H](O)[C@@H](C)[C@H](OC(C)=O)[C@@H]1C)C4=O [Rifabutin],0.967 ± 0.41,0.734 ± 0.12,-2.92 (inactive),-11.2 (inactive)

SMILES,fiber score / MBP score ([1]; 1 µM),fiber score / MBP score ([1]; 5 µM),myelination ([2]; 1 µM),myelination ([2]; 5 µM)
COc1ccc(C(=O)NCc2ccc(OCCN(C)C)cc2)cc1OC [Itopride],0.63,0.693,-10.9 (inactive),-10.7 (inactive)
COc1cc2nc(N3CCN(C(=O)C4COc5ccccc5O4)CC3)nc(N)c2cc1OC (centres undefined) [Doxazosin],0.727,0.531,-45.2 (inactive),-54.3 (inactive)
CCC(C)n1ncn(-c2ccc(N3CCN(c4ccc(OCC5COC(Cn6cncn6)(c6ccc(Cl)cc6Cl)O5)cc4)CC3)cc2)c1=O (centres undefined) [Itraconazole],1.21,0.918,8.72 (inactive),-72.2 (inactive)
CO[C@H]1/C=C/O[C@@]2(C)Oc3c(C)c(O)c4c(O)c(c5c(nc6cc(C)ccn65)c4c3C2=O)NC(=O)/C(C)=C\C=C\[C@H](C)[C@H](O)[C@@H](C)[C@@H](O)[C@@H](C)[C@H](OC(C)=O)[C@@H]1C [Rifaximin],0.779,0.73,-4.06 (inactive),-12 (inactive)
COc1cc(Cc2cnc(N)nc2N)cc(OC)c1OC [Trimethoprim],0.828,1.18,-9.76 (inactive),5.27 (inactive)
Nc1nc2ccc(OC(F)(F)F)cc2s1 [Riluzole],0.879,0.478,-26.1 (inactive),-52.5 (inactive)
Cc1c(O)c(=O)ccn1C [Deferiprone],0.908,0.731,-11.3 (inactive),-23.2 (inactive)
CC(C)(C(=O)c1cccnc1)c1cccnc1 [Metyrapone],0.588,0.894,-19.7 (inactive),-9.03 (inactive)
CCN(CC)CCOC(=O)C1(C2CCCCC2)CCCCC1 [Dicyclomine],0.616,0.288,-14.3 (inactive),-24.6 (inactive)
CC(=O)Nc1ccc(CC(=O)O)cc1 [Actarit],0.756,0.778,-13.9 (inactive),-10.1 (inactive)
"O=c1[nH]cnc2c1ncn2[C@H]1CC[C@@H](CO)O1 [2',3'-Dideoxyinosine]",1.07,0.869,-2.19 (inactive),-10.5 (inactive)
O=C1Nc2ccc(Cl)cc2[C@@](C#CC2CC2)(C(F)(F)F)O1 [Efavirenz],0.744,0.712,-8.9 (inactive),11.1 (inactive)
CN1C(=O)CC[C@H]1c1cccnc1 [Cotinine],0.604,0.723,-30.3 (inactive),-28.1 (inactive)
Nc1nc2c(ncn2COC(CO)CO)c(=O)[nH]1 [Ganciclovir],0.944,1,-5.82 (inactive),7.82 (inactive)
COc1ccc2cc(CCC(C)=O)ccc2c1 [Nabumetone],0.801,1.17,-8.32 (inactive),6.9 (inactive)
Cn1nnc2c(C(N)=O)ncn2c1=O [Temozolomide],0.532,0.773,-29.3 (inactive),-12.8 (inactive)
CCn1cc(C(=O)O)c(=O)c2cc(F)c(N3CCNCC3)cc21 [Norfloxacin],0.701,0.729,-19.9 (inactive),-11.1 (inactive)
CCCC(=O)Nc1ccc(OCC(O)CNC(C)C)c(C(C)=O)c1 (centres undefined) [Acebutolol],0.757,0.796,-40.3 (inactive),-32.5 (inactive)
Cn1cnc([N+](=O)[O-])c1Sc1ncnc2[nH]cnc12 [Azathioprine],0.762,0.822,-10.3 (inactive),-32.9 (inactive)
CC(C(O)c1ccc(O)cc1)N1CCC(Cc2ccccc2)CC1 (centres undefined) [Ifenprodil],0.348,0.136,-70.3 (inactive),-83.6 (inactive)
Nc1ccc(S(=O)(=O)c2ccc(N)cc2)cc1 [Dapsone],0.932,0.925,-3.07 (inactive),-4.22 (inactive)
COc1ccc(/C=C/C(=O)Nc2ccccc2C(=O)O)cc1OC [Tranilast],0.857,0.89,-12.7 (inactive),-4.27 (inactive)
Cn1ccnc1S [Methimazole],0.372,0.312,-14.3 (inactive),-15.9 (inactive)
Cc1cnc(NC(=O)C2=C(O)c3ccccc3S(=O)(=O)N2C)s1 [Meloxicam],0.958,1,-0.993 (inactive),3.06 (inactive)
CN(C)CCCN1c2ccccc2CCc2ccccc21 [Imipramine],0.817,0.517,-3.36 (inactive),-6.74 (inactive)
